Measured values reported in PubChem BioAssay.
The source made the active and inactive calls.

Tests used:
[1] = small molecules captured by biotinylated probe aFSTL3 – biochemical, small-molecule microarray, fluorescence 635/667, stem cell growth factor project, primary screen (AID 1064); conditions: higher = more signal;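 also: measures binding of the biotinylated anti-FSTL3 antibody to printed compounds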
[2] = binders from COS7 lysate, DM2A8 probe, primary screen, torsin A project, cell lysate, small-molecule microarray, fluorescence 635/667 (AID 1065); conditions: higher = more signal, COS7 lysate expressing mutant human TOR1A
[3] = small molecules captured by biotinylated probe aFGF2 – biochemical, small-molecule microarray, fluorescence 635/667, stem cell growth factor project, primary screen (AID 1067); conditions: higher = more signal;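 also: measures binding of biotinylated aFGF2 protein to printed compounds on slides; z-score merges feature fluorescence and signal-to-noise across triplicate slides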
[4] = small molecules captured by biotinylated probe aFGF10 – biochemical, small-molecule microarray, fluorescence 635/667, stem cell growth factor project, primary screen (AID 1071); conditions: higher = more signal;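 also: score merges 667 nm spot intensity and signal to noise from triplicate slides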
[5] = target: Neurogenic locus notch homolog protein 2 (Homo sapiens) (UniProt Q04721); experiment: small molecules binding Notch2 protein – biochemical, small-molecule microarray, 635 nm fluorescence, stem cell growth factors, primary screen (AID 1073); conditions: higher = more signal
[6] = target: Pro-neuregulin-1, membrane-bound isoform (Homo sapiens) (UniProt Q02297); experiment: small molecules binding neuregulin-1 protein – biochemical, small-molecule microarray, fluorescence 635/667, psychiatric disease protein project, primary screen (AID 1075); conditions: NRG1 binding, 635 nm fluorescence, higher = more signal;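 also: score combines 667 nm spot fluorescence with signal to noise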
[7] = tested on: Neuregulin-1 EGF-like domain; experiment: small molecules binding NRG1 EGF domain – biochemical, small-molecule microarray, 635 nm fluorescence, primary screen (AID 1081); conditions: higher = more signal;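 also: binding of the protein to compounds printed on small-molecule microarray slides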
[8] = FRG1 expression reporter modulators in myotubes – cell-based, C2C12 myotubes, firefly/Renilla luciferase, luminescence, FRG1 inhibition for FSHD, primary screen (AID 1084); conditions: FRG1 promoter luciferase, higher = more signal, called active from +8 up or from −8 down
[9] = small molecules captured by biotinylated probe aFST – biochemical, small-molecule microarray, fluorescence 635/667, stem cell growth factor project, primary screen (AID 1086); conditions: higher = more signal;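 also: score merges 667 nm fluorescence with signal-to-noise of each printed compound spot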
[10] = binders of probe aHhip on microarray, primary screen, stem cell growth factor project, biochemical, small-molecule microarray, fluorescence 635/667 (AID 1087); conditions: higher = more signal;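 also: score merges spot fluorescence at 667nm with spot signal to noise ratio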
[11] = tested on: PRMT1 (protein arginine N-methyltransferase 1); experiment: small molecules binding arginine methyltransferase PRMT1 – biochemical, small-molecule microarray, 635 nm fluorescence, primary screen (AID 1088); conditions: higher = more signal;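 also: binding of Prmt1 protein to compounds spotted on small-molecule microarray slides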
[12] = growth effects on S. cerevisiae YJM789 – YJM789 clinical isolate, OD600, 24 h, basal, primary screen (AID 1089); conditions: higher = more signal, called active from +8 up or from −8 down;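 also: growth of clinical yeast isolate S. cerevisiae YJM 789 seeded 1000 cells per well; test concentration not given here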
[13] = S. pombe growth modifiers, basal conditions – strain 972, OD600, 24 h, no modulator, primary screen (AID 1090);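 also: basal condition with compound alone and no growth modifier present; test concentration not given here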; conditions: S. pombe 972 growth, higher = more signal, called active from +8 up or from −8 down
[14] = budding yeast growth modifiers under rapamycin – strain BY4716, OD600, 96 h, primary screen (AID 1091); also: test concentration not given here; conditions: S. cerevisiae BY4716 + rapamycin, higher = more signal, called active from +8 up or from −8 down
[15] = target: Torsin-1A-interacting protein 2 (Homo sapiens) (UniProt Q8NFQ8); experiment: small molecules binding lysate-expressed LULL1 – cell lysate, human LULL1 lysate, 635/667 nm fluorescence, primary screen (AID 1092); conditions: small-molecule microarray, hLULL1 lysate binding, 635 nm fluorescence; higher = more signal;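 also: probe is lysate of COS7 cells overexpressing human LULL1; score merges per-feature 667 nm fluorescence with signal-to-noise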
[16] = optical density change of DRC41 E. coli – strain DRC41, OD650, 24 h, E. coli filamentation project, primary screen (AID 1093);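 also: MC1000 strain lacking acrAB efflux and sulA so SOS filamentation is blocked; test concentration not given here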; conditions: E. coli DRC41 growth, higher = more signal, called active from +8 up or from −8 down
[17] = probe aLefty2 binding to arrayed compounds – biochemical, biotinylated probe, 635/667 nm fluorescence, primary screen (AID 1094); conditions: small-molecule microarray, higher = more signal;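 also: score merges spot fluorescence near 667 nm with spot signal-to-noise ratio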
[18] = tested on: Noggin (protein binding on small-molecule microarray); experiment: small molecules binding Noggin protein – biochemical, 635/667 nm fluorescence, primary screen (AID 1095); conditions: 635 nm fluorescence, higher = more signal;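 also: score merges 667 nm feature fluorescence with signal to noise over triplicate slides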
[19] = target: Neurogenic locus notch homolog protein 3 (Homo sapiens) (UniProt Q9UM47); experiment: small molecules binding NOTCH3 protein – biochemical, 635/667 nm fluorescence, primary screen (AID 1096); conditions: small-molecule microarray, 635 nm fluorescence, higher = more signal
[20] = probe aEGFR binding to arrayed compounds – biochemical, biotinylated probe, 635/667 nm fluorescence, primary screen (AID 1097); conditions: small-molecule microarray, higher = more signal;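 also: probe is a biotinylated anti-EGFR antibody binding compounds printed on slides; score combines fluorescence near 667 nm and signal to noise of each spot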

Sequence of Neurogenic locus notch homolog protein 2 (Homo sapiens) (Q04721 whole entry, looked up, canonical isoform): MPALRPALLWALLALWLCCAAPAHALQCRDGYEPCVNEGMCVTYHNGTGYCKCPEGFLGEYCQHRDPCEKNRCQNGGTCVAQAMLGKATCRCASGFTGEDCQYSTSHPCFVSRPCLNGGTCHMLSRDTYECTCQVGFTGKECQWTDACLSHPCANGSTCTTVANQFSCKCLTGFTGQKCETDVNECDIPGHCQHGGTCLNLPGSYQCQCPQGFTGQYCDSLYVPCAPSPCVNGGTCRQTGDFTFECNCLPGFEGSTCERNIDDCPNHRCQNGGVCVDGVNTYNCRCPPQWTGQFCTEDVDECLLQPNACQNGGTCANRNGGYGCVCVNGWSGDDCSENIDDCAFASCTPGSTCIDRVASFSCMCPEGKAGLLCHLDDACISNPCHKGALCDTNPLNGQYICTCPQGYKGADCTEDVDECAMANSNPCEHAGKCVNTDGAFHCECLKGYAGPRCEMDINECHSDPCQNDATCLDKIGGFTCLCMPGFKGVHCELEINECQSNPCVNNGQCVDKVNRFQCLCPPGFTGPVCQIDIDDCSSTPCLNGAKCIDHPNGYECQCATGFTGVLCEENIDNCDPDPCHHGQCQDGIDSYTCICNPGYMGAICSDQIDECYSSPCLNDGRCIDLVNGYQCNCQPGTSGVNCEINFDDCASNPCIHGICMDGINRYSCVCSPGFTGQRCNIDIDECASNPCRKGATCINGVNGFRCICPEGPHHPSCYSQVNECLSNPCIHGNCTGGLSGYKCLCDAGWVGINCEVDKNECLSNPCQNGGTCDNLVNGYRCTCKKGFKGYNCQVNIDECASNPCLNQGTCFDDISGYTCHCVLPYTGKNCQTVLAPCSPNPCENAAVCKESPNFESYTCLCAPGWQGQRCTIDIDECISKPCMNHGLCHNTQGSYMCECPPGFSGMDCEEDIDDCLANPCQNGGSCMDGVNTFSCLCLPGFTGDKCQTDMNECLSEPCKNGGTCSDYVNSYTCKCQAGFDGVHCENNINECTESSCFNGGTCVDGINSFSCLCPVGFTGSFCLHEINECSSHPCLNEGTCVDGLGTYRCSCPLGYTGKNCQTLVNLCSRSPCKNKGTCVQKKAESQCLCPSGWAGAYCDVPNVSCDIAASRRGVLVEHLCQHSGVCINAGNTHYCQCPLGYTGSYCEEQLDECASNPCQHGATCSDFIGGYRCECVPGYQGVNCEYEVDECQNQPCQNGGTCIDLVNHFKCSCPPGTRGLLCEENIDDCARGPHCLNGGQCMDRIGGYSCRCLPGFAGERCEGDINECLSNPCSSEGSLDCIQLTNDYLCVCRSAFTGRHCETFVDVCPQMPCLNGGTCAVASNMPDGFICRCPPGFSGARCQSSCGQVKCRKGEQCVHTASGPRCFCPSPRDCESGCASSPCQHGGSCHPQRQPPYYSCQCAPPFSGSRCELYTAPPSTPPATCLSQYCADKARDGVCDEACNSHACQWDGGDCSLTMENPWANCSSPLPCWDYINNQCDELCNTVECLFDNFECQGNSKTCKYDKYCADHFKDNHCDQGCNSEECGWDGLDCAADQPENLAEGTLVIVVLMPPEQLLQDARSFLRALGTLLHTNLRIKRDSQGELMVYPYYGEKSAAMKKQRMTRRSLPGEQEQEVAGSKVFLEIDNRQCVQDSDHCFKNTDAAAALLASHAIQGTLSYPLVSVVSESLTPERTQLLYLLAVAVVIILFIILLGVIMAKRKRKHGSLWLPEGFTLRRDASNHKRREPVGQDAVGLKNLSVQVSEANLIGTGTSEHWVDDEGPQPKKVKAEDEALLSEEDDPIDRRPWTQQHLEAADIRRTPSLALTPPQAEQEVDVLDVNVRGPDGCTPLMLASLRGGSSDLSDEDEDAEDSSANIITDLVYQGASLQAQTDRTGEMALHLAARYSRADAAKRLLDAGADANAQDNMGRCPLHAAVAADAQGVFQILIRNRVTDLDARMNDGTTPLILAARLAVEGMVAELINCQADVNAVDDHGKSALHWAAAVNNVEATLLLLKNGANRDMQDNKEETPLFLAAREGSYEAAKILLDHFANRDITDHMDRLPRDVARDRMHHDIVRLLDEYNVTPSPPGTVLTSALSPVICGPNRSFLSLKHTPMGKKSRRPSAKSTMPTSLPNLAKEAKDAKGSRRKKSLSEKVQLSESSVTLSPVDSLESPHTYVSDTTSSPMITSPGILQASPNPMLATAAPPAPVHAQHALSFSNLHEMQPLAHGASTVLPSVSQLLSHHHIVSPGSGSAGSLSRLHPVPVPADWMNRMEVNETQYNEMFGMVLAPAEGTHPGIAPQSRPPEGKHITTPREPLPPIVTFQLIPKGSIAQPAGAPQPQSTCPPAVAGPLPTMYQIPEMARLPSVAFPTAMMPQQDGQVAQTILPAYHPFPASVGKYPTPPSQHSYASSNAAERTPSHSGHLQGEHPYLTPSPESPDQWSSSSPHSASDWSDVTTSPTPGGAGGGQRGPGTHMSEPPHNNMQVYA
Sequence of Pro-neuregulin-1, membrane-bound isoform (Homo sapiens) (Q02297 whole entry, looked up, the tested form may be a part, canonical isoform): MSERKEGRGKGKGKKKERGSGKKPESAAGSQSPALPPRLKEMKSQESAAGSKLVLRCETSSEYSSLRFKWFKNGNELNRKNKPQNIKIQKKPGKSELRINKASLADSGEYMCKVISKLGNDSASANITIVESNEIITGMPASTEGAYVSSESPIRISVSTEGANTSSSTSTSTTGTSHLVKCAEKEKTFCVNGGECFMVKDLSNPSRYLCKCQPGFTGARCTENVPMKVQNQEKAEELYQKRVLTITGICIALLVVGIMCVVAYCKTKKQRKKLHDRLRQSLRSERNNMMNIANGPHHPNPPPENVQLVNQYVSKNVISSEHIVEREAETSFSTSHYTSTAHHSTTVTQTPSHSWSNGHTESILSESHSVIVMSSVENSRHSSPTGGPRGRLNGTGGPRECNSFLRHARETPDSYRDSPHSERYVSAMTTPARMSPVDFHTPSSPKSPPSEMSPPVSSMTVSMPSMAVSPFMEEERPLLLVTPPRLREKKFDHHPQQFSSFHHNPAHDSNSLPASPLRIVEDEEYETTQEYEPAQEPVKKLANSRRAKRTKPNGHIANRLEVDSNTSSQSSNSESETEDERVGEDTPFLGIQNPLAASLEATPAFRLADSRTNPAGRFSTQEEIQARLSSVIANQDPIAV
Sequence of Torsin-1A-interacting protein 2 (Homo sapiens) (Q8NFQ8 whole entry, looked up): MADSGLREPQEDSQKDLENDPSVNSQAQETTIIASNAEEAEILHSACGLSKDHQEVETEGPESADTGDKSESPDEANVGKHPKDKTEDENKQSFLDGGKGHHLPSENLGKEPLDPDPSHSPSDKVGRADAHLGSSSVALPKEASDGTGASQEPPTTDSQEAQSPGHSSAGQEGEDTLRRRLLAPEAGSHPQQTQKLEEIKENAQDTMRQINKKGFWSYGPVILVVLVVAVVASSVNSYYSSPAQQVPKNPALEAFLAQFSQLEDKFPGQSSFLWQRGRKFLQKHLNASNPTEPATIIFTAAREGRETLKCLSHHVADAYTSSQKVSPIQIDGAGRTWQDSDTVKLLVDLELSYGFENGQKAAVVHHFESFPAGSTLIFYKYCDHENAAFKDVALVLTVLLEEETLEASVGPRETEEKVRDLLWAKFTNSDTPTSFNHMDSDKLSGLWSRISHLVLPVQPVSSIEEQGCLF

Row | Structure (SMILES) | composite z-score [1] | composite z-score [2] | composite z-score [3] | composite z-score [4] | composite z-score [5] | composite z-score [6] | composite z-score [7] | z-score [8] | composite z-score [9] | composite z-score [10] | composite z-score [11] | z-score [12] | z-score [13] | z-score [14] | composite z-score [15] | z-score [16] | composite z-score [17] | composite z-score [18] | composite z-score [19] | composite z-score [20]
1 | C=C(CCCC)/C(=C/C[C@@H](OC(=O)c1ccncc1)c1ccc(OCCO)cc1)c1cnc2ccccc2c1 | 0.201 | 0.379 | 0.0166 | 1.19 | 1.48 | 0.227 | 0.841 | -0.723 (inactive) | 0.265 | -0.176 | 1.52 | 0.594 (inactive) | -1.59 (inactive) | 0.524 (inactive) | 0.447 | 1.48 (inactive) | -0.0523 | 1.72 | 1.06 | -0.0243
2 | CCN(CC)c1ccc(N2CC=CC34O[C@@H]5C=CCOC(=O)[C@@H]5[C@H]3C(=O)N(C(C)CO)[C@@H]4C2=O)cc1 (stereo not given in full) | 0.652 | -0.893 | -0.171 | -0.784 | -1.58 | 0.392 | 0.344 | 0.403 (inactive) | -0.278 | -0.0296 | -1.48 | -0.185 (inactive) | -1.4 (inactive) | -0.8 (inactive) | -0.151 | 1.7 (inactive) | -0.0592 | -1.39 | -0.894 | -0.252
3 | COCCOC(=O)N1C(=O)[C@@]2(c3cc(C#CCCO)ccc31)[C@H](c1ccccc1OCCO)N1[C@H](c3ccccc3)[C@H](c3ccccc3)OC(=O)[C@H]1[C@@H]2C(=O)NC[C@H](O)c1ccccc1 | -0.138 | 2.15 | -0.105 | 0.365 | 0.3 | 1.12 | 1.06 | -2.36 (inactive) | 0.555 | 0.0623 | 1.56 | -0.524 (inactive) | -1.14 (inactive) | 2.23 (inactive) | 1.29 | 3.51 (inactive) | -0.0898 | 1.71 | 0.99 | 0.0533
4 | CC(C)[C@@H](C(=O)O)n1cc(-c2ccccn2)nn1 | 0.22 | 0.424 | -0.378 | 0.458 | 0.537 | 0.419 | 0.961 | 0.0328 (inactive) | 0.659 | 0.0274 | 0.575 | 0.0655 (inactive) | -0.477 (inactive) | -0.353 (inactive) | 0.88 | 1.99 (inactive) | -0.378 | 0.332 | 0.309 | -0.0508
5 | COC(=O)C1=CC(c2ccc(CO)cc2)=CC(C2CC2)N(C)C=C1C(=O)OC (stereo not given) | 0.315 | 0.903 | -0.0538 | -0.0649 | 0.115 | 1.61 | 0.97 | -1.67 (inactive) | 0.0593 | -0.0994 | 1.31 | -5.61 (inactive) | -4.93 (inactive) | -2.41 (inactive) | 2.6 | 0.585 (inactive) | -0.141 | -0.946 | -0.464 | -0.154
6 | O=C1c2ccccc2[C@](Cc2ccccc2I)(C(=O)O)[C@H](c2ccc(CO)cc2)N1Cc1ccccc1Cl | 0.668 | 0.651 | -0.0301 | 0.0635 | 0.268 | 0.955 | 0.819 | 0.17 (inactive) | 0.43 | -0.0994 | 1.21 | -0.818 (inactive) | -1.53 (inactive) | -1.19 (inactive) | 1.82 | 1.13 (inactive) | 0.0678 | -0.168 | 0.239 | -0.104
7 | CO[C@H]1O[C@H](CO)[C@@H](OC(=O)CCc2ccccc2)[C@@H]2OC(=O)[C@H](Cc3ccccc3)C/C=C/C[C@@H](Cc3ccccc3)C(=O)O[C@@H]12 | -0.0198 | -0.106 | -0.134 | -0.357 | -0.512 | 0.92 | 1.14 | -1.51 (inactive) | -0.306 | -0.337 | 0.696 | -0.696 (inactive) | -2.18 (inactive) | 11.3 (active) | 1.4 | 1.98 (inactive) | -0.0905 | -0.748 | -0.033 | -0.347
8 | COc1ccc([Si](C)(C)[C@H]2[C@H](CC(=O)N3Cc4ccccc4C[C@H]3CO)O[C@@]3(C(=O)N(Cc4cccc(N5C(=O)COc6ccccc65)c4)c4ccccc43)[C@@H]2C)cc1 | -0.187 | 0.572 | -0.12 | 0.429 | 0.659 | 0.838 | 1.08 | -3.08 (inactive) | 0.203 | 0.0873 | 1.47 | -0.41 (inactive) | 0.349 (inactive) | 2.29 (inactive) | 1.89 | 1.86 (inactive) | -0.116 | 1.56 | 1.11 | -0.0192
9 | CC(C)C[C@@H]1NC(=O)[C@H]2C[C@@H](C(=O)NCCCC[N+](C)(C)C)[C@@H](c3cccc(OCCO)c3)N2C1=O | -0.746 | 1.9 | -0.138 | 0.253 | -0.942 | 1.95 | 1.43 | 0.683 (inactive) | -0.233 | -0.717 | 0.617 | -0.276 (inactive) | -0.262 (inactive) | -2.33 (inactive) | 3.37 | 0.395 (inactive) | -0.348 | 1.21 | 1.03 | 0.009
